HCV inhibitor: qHTS Assay for Inhibitors of Hepatitis C Virus (HCV) | 340,000 compounds, 3.4% hits | Huh7.5.1 HCVcc-Cre infection, luciferase reporter, 44 h | Potency, µM (series often up to 41.8 µM), hits mostly inhibitors | AID 651820, 2012; active means well fitted inhibition curve with a large enough effect; inconclusive means small, poorly fitted or top-dose-only effect, or another doubt; inactive means no such curve, though single readings can be large or run the other way
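1,000 cells/well; 4 h culture; + compound; + HCVcc-Cre (~0.5 moi); 44 h; luciferase substrate, RT 15 min; read 15 sec.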
LASV entry inh: qHTS for Inhibitors of binding or entry into cells for Lassa Virus | Lassa virus pseudotype entry inhibition, cell reporter | 300,000 compounds, 1.2% hits | Potency, µM (top dose mostly 37.9 µM), usual class: inhibitors | AID 540256, 2011; calls by dose curve; tested in HEK293 cells; further: nearly all actives have a fitted effect of over 50% in size
MARV entry inh: qHTS for inhibitors of binding or entry into cells for Marburg Virus; 300,000 compounds, 1.8% hits; Potency, µM (series often up to 37.8 µM), hits mostly inhibitors; AID 540276, 2011; Marburg virus pseudotyped entry inhibition, cell reporter; calls by dose curve; tested in HEK293 cells
VACV mCherry inh: qHTS for Stage-Specific Inhibitors of Vaccinia Orthopoxvirus: mCherry Reporter Primary qHTS; Vaccinia virus mCherry reporter infection, fluorescence; Potency, µM (doses to about 36.5 µM), actives largely listed as inhibitors; 310,000 compounds, 0.63% hits; calls by dose curve; tested in A549 cells; further: nearly all actives have a fitted effect of over 35% in size
HCMV inh: qHTS Assay for inhibitors of the human cytomegalovirus (HCMV); HFF cells, HCMV-luciferase reporter, 72 h; hits give low values; activity change, negative = inhibition, % at 57.5 µM; 410,000 compounds, 4.5% hits; in the data active means activity change below about -60%; inconclusive means no clear call, values can overlap the other calls; inactive means above about -39%
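Human foreskin fibroblasts infected with luciferase-reporter HCMV at MOI 1 PFU/cell, compounds at two doses. Luciferase measured 72 h post infection; normalized to buffer-only basal and Salinomycin (10uM) controls.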
VACV Venus inh: qHTS for Stage-Specific Inhibitors of Vaccinia Orthopoxvirus: Venus Reporter Primary qHTS; Vaccinia virus Venus reporter expression, fluorescence; Potency, µM (top dose mostly 36.5 µM), usual class: inhibitors; 330,000 compounds, 0.46% hits; AID 720580, 2013; calls by dose curve; tested in A549 cells; further: nearly all actives have a fitted effect of over 30% in size
Each line names hits and unclear results; the compound was inactive in the other large screens; ! = not confirmed by another sample. An excerpt weighted towards active compounds, which were near 7.8% of everything screened.

CN1CCN(C(=O)c2ccc3c(c2)NC(=O)/C(=C/c2ccccc2)S3)CC1	HCV inhibitor 11.2µM, HCMV inh -68.8 (no result: LASV entry inh, MARV entry inh, VACV mCherry inh, VACV Venus inh)
CCCCCCc1nc2ccccc2c(=O)n1NC(=O)c1c(O)c2c(n(CC(C)C)c1=O)CCCC2	LASV entry inh inconclusive, HCMV inh -93
Cc1nc(C(=O)NCCO)cc2c1[nH]c1ccccc12	HCV inhibitor 11µM (no result: LASV entry inh, MARV entry inh, VACV mCherry inh, VACV Venus inh)
CCC(CO)Oc1cc(NCc2cccc(OC)c2)c2ncn(C(C)C)c2c1 (stereo not given)	HCV inhibitor 2µM (no result: LASV entry inh, MARV entry inh)
O=C(OCc1cn([C@@H]2CN(CC3CCCCC3)[C@@H](c3ccccc3)C[C@H]2O)nn1)c1ccccc1	VACV mCherry inh inconclusive (no result: HCV inhibitor, LASV entry inh, MARV entry inh)
O=C(CSCc1ccc(F)cc1)Nc1ccc(N2CCOCC2)cc1N1CCOCC1	none (no result: LASV entry inh, MARV entry inh, VACV mCherry inh, VACV Venus inh)
COc1ccc(C(=O)Nc2cc(C(F)(F)F)ccc2-n2cnc3ccccc32)cc1	MARV entry inh inconclusive, HCMV inh -72.8
CCOc1ccccc1NC(=O)CSc1nccn1-c1cccc(C)c1	LASV entry inh inconclusive (no result: HCV inhibitor, MARV entry inh)
CC(=O)c1ccc(OCC(O)CN2CCN(S(=O)(=O)c3c(C)c(C)cc(C)c3C)CC2)cc1 (stereo not given)	HCV inhibitor 13µM, LASV entry inh inconclusive, MARV entry inh inconclusive, HCMV inh -72
CC(C)c1nn2c(=O)cc(COC(=O)C3CCCCC3)nc2s1	none (no result: HCV inhibitor, MARV entry inh)
Cc1cc(Cl)c(OCCOCCN2CCC(C)CC2)c(Br)c1	HCV inhibitor inconclusive, LASV entry inh inconclusive, MARV entry inh 6.5µM, HCMV inh inconclusive
O=C(/C=C/Nc1ccccc1Br)c1ccccn1	LASV entry inh 1.1µM, MARV entry inh inconclusive, HCMV inh -85
Cc1ccc(CN2CCSc3ccc(C(=O)N4CCOCC4)cc32)cc1	none (no result: LASV entry inh, MARV entry inh, VACV mCherry inh, HCMV inh, VACV Venus inh)
Clc1cccc(Cl)c1Cn1cnc2c(N3CCCCCC3)ncnc21	HCV inhibitor inconclusive, LASV entry inh 7.3µM, MARV entry inh 4.6µM, HCMV inh -81
COc1ccc(N2CCN(c3oc(COc4ccccc4)nc3C#N)CC2)cc1	LASV entry inh inconclusive
COc1ccccc1N(CC(=O)N/N=C(\C)c1ccc(F)cc1)S(=O)(=O)c1ccccc1	HCMV inh -101
COC(=O)c1ccc2c(=O)n(Cc3ccc(C(=O)NC(C)C)cc3)c(=S)[nH]c2c1	HCV inhibitor 7.9µM, LASV entry inh inconclusive, MARV entry inh inconclusive
Cc1ccc([C@H]2C[C@H](O)[C@@H](n3cc(C4CC4)nn3)CN2Cc2cccs2)cc1	MARV entry inh inconclusive, VACV mCherry inh inconclusive, VACV Venus inh 11µM (no result: HCV inhibitor, LASV entry inh)
COC(=O)C1(C(=O)OC)CC=CCc2ccccc2[C@H]1C[N+](=O)[O-]	none (no result: HCV inhibitor, LASV entry inh, VACV mCherry inh, HCMV inh, VACV Venus inh)
COc1ccccc1CNC(=O)Cn1c(=O)oc2cc(S(=O)(=O)N3CCCC3)ccc21	HCMV inh -61!
O=C(CN1C(=O)CSc2ccc(S(=O)(=O)N3CCCC3)cc21)Nc1cccc(Cl)c1	none (no result: HCV inhibitor, MARV entry inh)
CCOc1ccc(OC(=O)c2cn(-c3cccc(OC)c3)c(=O)c3ccccc23)cc1	LASV entry inh inconclusive (no result: HCV inhibitor, MARV entry inh)
O=C(c1cc2cc(F)ccc2[nH]1)N(Cc1cccnc1)CC1CCCN(C2CCCCC2)C1 (stereo not given)	HCV inhibitor inconclusive (no result: LASV entry inh, MARV entry inh, VACV mCherry inh, VACV Venus inh)
CCOC(=O)C1CCN(C(=O)c2ccc3c(c2)NC(=O)/C(=C\c2cccc(C)c2)S3)CC1	HCV inhibitor 11.2µM (no result: LASV entry inh, MARV entry inh, VACV mCherry inh, VACV Venus inh)
Cn1cc(CN2CCC(C3(c4ccccn4)NC(=O)N(CC4CCCO4)C3=O)CC2)c2ccccc21 (stereo not given)	none (no result: HCV inhibitor, LASV entry inh, MARV entry inh, HCMV inh)
CCC(=O)Nc1ccc(S(=O)(=O)NCc2cccn2Cc2cccc(C)c2)cc1	LASV entry inh inconclusive (no result: HCV inhibitor, MARV entry inh)
O=C(Nc1ccc(F)cc1)c1cccnc1Oc1ccccc1	none
O=C(Nc1ccccc1O)C(c1ccccc1)c1ccccc1	HCV inhibitor 13µM, MARV entry inh inconclusive, HCMV inh inconclusive
O=C(NNC(=S)NC(=O)c1ccccc1Cl)c1cccc([N+](=O)[O-])c1	HCV inhibitor inconclusive
O=C(CCCn1c(=O)c2ccccc2n(CC(=O)Nc2cccc(C(F)(F)F)c2)c1=O)NCc1ccc2c(c1)OCO2	none (no result: HCV inhibitor)
CCOc1ccc(NC(=O)Cn2ccn3nc(-c4ccc(OC)c(OC)c4)cc3c2=O)cc1	LASV entry inh inconclusive (no result: HCV inhibitor, MARV entry inh)
COc1ccccc1N(CC(=O)Nc1cc(C)on1)S(=O)(=O)c1cccc(C(F)(F)F)c1	HCMV inh -64 (no result: LASV entry inh, MARV entry inh, VACV mCherry inh, VACV Venus inh)
CCOc1cc(S(=O)(=O)Nc2ccccc2CC)ccc1Cl	HCV inhibitor 10µM
CCN1C(=O)[C@H]2[C@@H](c3ccc(Cl)cc3)N3C(=O)CN(CC4CC4)C(=O)[C@@]3(C)[C@H]2C1=O	none (no result: LASV entry inh, MARV entry inh)
Cc1ccc(-n2c(C)cc(C(=O)COC(=O)C3=NNC(=O)CC3)c2C)cc1	none (no result: VACV mCherry inh)
O=C(NCc1ccccc1)C1CCN(S(=O)(=O)Cc2ccccc2)CC1	none (no result: HCV inhibitor)
O=[N+]([O-])c1ccc(S(=O)(=O)N2CCN=C2SCc2cccnc2)cc1	LASV entry inh inconclusive, VACV mCherry inh inconclusive, HCMV inh -72.8, VACV Venus inh inconclusive
COc1ccc(-n2nc([N+](=O)[O-])c(=NC3CCN(Cc4ccccc4)CC3)n2O)cc1	HCV inhibitor inconclusive, MARV entry inh inconclusive, VACV mCherry inh inconclusive, HCMV inh -63, VACV Venus inh inconclusive
COc1ccccc1C(=O)Nc1nc(-c2ccc3c(c2)OCCO3)cs1	HCMV inh -63 (no result: LASV entry inh, MARV entry inh)
O=C(Nc1ccc(S(=O)(=O)NCCc2ccccc2)cc1)c1ccncc1	HCV inhibitor 11.2µM (no result: LASV entry inh, MARV entry inh, VACV mCherry inh, VACV Venus inh)
O=C(NN=Cc1cc(=O)[nH]c(=O)[nH]1)c1ccncc1	HCMV inh -68
O=C(C[n+]1csc2ccccc21)c1cccc([N+](=O)[O-])c1	none (no result: HCV inhibitor, LASV entry inh, MARV entry inh, HCMV inh)
COc1ccc(OC)c(NC(=O)N2CC(C)Oc3ccc(C)cc32)c1 (stereo not given)	none (no result: HCV inhibitor, MARV entry inh)
CCCc1nc2ccc(NC(=O)CC(C)(C)C)cn2n1	none (no result: HCV inhibitor, LASV entry inh, MARV entry inh, VACV mCherry inh, VACV Venus inh)
CCOc1ncccc1C(=O)OCC(=O)Nc1ccc2c(c1)OCCO2	none (no result: LASV entry inh, MARV entry inh, VACV mCherry inh, VACV Venus inh)
CCC1CCCCN1C(=O)c1c[nH]c2ccc(S(=O)(=O)Nc3cccc(OC)c3)cc2c1=O (stereo not given)	none (no result: HCV inhibitor, MARV entry inh)
COc1ccc(C2=C3CCC[C@]4(C)CCO[C@]34C=CC2=O)cc1	none (no result: HCV inhibitor, LASV entry inh, MARV entry inh, VACV mCherry inh, VACV Venus inh)
COC(=O)c1c(NC(=O)COc2ccc(Cl)cc2)sc2c1CC(C)(C)NC2(C)C	HCV inhibitor 11µM, MARV entry inh inconclusive
N#CC1=C(N)OC2=C(C(=O)CC(c3ccco3)C2)C1c1ccc(OCc2c(F)cccc2Cl)cc1 (stereo not given)	HCV inhibitor inconclusive, LASV entry inh inconclusive, MARV entry inh inconclusive (no result: VACV mCherry inh)
CN(C)/C=N/c1c(C#N)cnn1-c1ncnc2sc(-c3ccccc3)cc12	HCV inhibitor inconclusive, LASV entry inh 11µM, MARV entry inh inconclusive, VACV Venus inh inconclusive

From PubChem BioAssay
